The source of these data is ChEMBL document CHEMBL3988442, “University of Dundee, Small-Polar-MMV Screening Library” (2021).

For some of these results: Results with a measured potency or affinity are listed apart.

Common to all, as to set-up: scale not given: direction of the effect not stated beside the values
The target of assay [1] is Protein translocase subunit SecA (Escherichia coli (strain K12)) (UniProt P10408). Nature of the assay: Assay to Identify E. coli SecA ATPase Inhibitors. It counts as functional. The following applies: 30 µM.
The target in assay [2] is T1, Ubiquitin-activating enzyme e1, putative (Leishmania donovani (strain BPK282A1)) (UniProt E9BSI1).
T1 sequence (whole entry): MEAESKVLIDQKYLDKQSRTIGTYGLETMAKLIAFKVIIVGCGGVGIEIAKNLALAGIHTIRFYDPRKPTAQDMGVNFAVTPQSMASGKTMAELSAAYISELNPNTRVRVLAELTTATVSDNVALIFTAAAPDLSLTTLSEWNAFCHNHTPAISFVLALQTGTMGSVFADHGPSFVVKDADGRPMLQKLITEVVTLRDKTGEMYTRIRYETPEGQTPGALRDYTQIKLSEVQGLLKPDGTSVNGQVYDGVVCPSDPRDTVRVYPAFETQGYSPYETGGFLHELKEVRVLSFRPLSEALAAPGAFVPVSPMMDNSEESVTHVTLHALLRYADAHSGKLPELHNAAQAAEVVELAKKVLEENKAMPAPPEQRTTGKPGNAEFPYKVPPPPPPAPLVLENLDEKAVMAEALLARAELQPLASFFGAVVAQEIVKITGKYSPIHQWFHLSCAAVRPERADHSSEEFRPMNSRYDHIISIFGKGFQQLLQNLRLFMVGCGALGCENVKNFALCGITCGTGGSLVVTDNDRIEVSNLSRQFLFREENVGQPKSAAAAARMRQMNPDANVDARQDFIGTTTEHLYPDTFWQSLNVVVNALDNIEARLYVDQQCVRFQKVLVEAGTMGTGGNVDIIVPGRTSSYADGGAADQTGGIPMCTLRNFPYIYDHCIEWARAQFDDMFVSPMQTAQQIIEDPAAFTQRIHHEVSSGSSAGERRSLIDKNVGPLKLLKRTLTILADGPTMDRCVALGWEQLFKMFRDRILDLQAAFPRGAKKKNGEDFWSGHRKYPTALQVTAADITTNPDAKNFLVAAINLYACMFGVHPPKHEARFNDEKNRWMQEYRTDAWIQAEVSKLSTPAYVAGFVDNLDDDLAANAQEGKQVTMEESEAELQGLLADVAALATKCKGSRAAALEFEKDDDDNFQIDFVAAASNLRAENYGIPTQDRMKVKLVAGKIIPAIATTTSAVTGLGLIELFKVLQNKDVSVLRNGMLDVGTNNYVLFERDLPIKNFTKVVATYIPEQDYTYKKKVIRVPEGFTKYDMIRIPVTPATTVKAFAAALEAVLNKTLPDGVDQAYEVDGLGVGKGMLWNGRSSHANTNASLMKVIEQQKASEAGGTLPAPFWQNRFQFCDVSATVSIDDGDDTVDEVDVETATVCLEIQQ
Nature of the assay: Leishmania donovani Ubiquitin Activating Enzyme (LdE1). Format: functional. The settings on record: 30 µM.

Assay [3] has as its target AMP-activated protein kinase, AMPK (Homo sapiens) (UniProt P54646+O43741+P54619+Q9UGJ0+Q9Y478+Q13131+Q9UGI9). The experiment in a line: AMP-dependent Kinase enzyme assay. An in vitro enzyme assay that detects ADP turnover that is directly proportional to AMPK activity. This uses naive AMPK that is activated during the assay with MK-8722. It counts as functional. The settings on record: 30 µM.

Assay [4] addresses Sialic acid-binding Ig-like lectin 9 (Homo sapiens) (UniProt Q9Y336). The experiment in a line: Hs-Siglec9 ALPHAscreen SOP 20170721. The settings on record: 10 µM. In general terms: In Alpha technology, singlet oxygen from a donor bead excites a nearby acceptor bead.
In the next assay the test system is Trypanosoma cruzi. Nature of the assay: Trypanosoma cruzi phosphomannomutase and mannose-1-phosphate guanylyltransferase assay. It counts as functional. The settings on record: 10 µM.
In assay [5] the target is T2, Arginase-2, mitochondrial (Homo sapiens) (UniProt P78540).
T2 sequence (whole entry): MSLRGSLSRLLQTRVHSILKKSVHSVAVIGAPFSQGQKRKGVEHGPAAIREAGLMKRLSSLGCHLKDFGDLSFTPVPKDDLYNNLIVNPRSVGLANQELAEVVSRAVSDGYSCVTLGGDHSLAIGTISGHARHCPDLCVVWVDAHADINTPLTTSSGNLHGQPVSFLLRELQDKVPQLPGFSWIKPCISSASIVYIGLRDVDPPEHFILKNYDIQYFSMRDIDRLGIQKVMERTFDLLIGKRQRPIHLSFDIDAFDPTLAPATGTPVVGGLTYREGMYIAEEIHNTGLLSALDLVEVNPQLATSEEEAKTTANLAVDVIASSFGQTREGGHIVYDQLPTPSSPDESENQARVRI
Nature of the assay: in vitro enzyme assay to detect the production of urea directly proportional to the activity of Arginase II. Also: in the data most compounds retested in dose-response had high values. Format: functional. The following applies: 33.3 µM.

Assay [6] concerns the target T3, Proteasome subunit beta (Trypanosoma cruzi) (UniProt O96673).
T3 sequence (whole entry): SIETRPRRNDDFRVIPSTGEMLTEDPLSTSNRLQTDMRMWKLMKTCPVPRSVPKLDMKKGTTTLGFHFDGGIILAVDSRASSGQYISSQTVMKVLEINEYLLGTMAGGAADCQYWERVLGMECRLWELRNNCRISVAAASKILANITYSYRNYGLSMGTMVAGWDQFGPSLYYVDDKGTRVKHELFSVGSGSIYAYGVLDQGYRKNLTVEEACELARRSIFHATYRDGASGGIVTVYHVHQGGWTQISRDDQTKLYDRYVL
The experiment in a line: Trypanosoma cruzi proteasome chymotrypsin-like activity (TcProtChymo) assay. Also: in the data most compounds retested in dose-response had high values. The settings on record: 9.37 µM. Format: functional.

The species entered for the next assay is Homo sapiens. Nature of the assay: To identify inhibition of the IFN signalling (Jak-Stat) pathway via expression of an eGFP reporter gene under the control of an IFN-stimulated response element (ISRE) containing MxA promoter. It counts as functional. The following applies: 30 µM.
Assay [7] concerns the target T4, Tyrosyl-tRNA synthetase, putative (Trypanosoma cruzi (strain CL Brener)) (UniProt Q4DSP6).
T4 sequence (whole entry): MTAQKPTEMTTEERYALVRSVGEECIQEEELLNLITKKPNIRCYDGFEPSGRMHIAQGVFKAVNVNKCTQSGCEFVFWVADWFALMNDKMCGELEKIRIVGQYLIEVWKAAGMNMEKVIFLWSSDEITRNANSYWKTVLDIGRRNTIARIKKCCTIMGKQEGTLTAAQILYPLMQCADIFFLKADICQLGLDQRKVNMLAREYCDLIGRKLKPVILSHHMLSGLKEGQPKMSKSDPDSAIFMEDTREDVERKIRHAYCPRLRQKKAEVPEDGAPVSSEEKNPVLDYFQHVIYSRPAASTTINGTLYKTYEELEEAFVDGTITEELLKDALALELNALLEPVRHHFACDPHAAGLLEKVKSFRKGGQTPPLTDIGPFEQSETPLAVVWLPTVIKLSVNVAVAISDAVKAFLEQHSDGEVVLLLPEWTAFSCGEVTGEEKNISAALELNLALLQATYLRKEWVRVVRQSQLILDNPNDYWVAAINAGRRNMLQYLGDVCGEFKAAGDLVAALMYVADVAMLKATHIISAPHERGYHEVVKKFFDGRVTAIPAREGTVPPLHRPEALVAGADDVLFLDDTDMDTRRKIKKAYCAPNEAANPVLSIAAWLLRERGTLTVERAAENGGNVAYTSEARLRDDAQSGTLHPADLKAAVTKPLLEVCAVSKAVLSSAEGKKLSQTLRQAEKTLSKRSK
The experiment in a line: Trypanosoma cruzi tyrosyl tRNA synthetase (TcYRS) _High Tyrosine SOP. Also: in the data most compounds retested in dose-response had high values. Format: functional. The settings on record: 30 µM.

Assay [8] has as its target T4, Tyrosyl-tRNA synthetase, putative (Trypanosoma cruzi (strain CL Brener)). Nature of the assay: Trypanosoma cruzi tyrosyl tRNA synthetase (TcYRS) SOP. It counts as functional. The following applies: 30 µM.
In assay [9] the target is Chromo domain-containing protein 1 (Saccharomyces cerevisiae (strain ATCC 204508 / S288c) (Baker's yeast)) (UniProt P32657). The experiment in a line: ScCHD-1 Enzyme Inhibition Assay. Also: in the data most compounds retested in dose-response had high values. Format: functional. The following applies: 30 µM.
Chromo domain-containing protein 1 (Saccharomyces cerevisiae (strain ATCC 204508 / S288c) (Baker's yeast)), sequence (P32657 whole entry, the tested form may be a part): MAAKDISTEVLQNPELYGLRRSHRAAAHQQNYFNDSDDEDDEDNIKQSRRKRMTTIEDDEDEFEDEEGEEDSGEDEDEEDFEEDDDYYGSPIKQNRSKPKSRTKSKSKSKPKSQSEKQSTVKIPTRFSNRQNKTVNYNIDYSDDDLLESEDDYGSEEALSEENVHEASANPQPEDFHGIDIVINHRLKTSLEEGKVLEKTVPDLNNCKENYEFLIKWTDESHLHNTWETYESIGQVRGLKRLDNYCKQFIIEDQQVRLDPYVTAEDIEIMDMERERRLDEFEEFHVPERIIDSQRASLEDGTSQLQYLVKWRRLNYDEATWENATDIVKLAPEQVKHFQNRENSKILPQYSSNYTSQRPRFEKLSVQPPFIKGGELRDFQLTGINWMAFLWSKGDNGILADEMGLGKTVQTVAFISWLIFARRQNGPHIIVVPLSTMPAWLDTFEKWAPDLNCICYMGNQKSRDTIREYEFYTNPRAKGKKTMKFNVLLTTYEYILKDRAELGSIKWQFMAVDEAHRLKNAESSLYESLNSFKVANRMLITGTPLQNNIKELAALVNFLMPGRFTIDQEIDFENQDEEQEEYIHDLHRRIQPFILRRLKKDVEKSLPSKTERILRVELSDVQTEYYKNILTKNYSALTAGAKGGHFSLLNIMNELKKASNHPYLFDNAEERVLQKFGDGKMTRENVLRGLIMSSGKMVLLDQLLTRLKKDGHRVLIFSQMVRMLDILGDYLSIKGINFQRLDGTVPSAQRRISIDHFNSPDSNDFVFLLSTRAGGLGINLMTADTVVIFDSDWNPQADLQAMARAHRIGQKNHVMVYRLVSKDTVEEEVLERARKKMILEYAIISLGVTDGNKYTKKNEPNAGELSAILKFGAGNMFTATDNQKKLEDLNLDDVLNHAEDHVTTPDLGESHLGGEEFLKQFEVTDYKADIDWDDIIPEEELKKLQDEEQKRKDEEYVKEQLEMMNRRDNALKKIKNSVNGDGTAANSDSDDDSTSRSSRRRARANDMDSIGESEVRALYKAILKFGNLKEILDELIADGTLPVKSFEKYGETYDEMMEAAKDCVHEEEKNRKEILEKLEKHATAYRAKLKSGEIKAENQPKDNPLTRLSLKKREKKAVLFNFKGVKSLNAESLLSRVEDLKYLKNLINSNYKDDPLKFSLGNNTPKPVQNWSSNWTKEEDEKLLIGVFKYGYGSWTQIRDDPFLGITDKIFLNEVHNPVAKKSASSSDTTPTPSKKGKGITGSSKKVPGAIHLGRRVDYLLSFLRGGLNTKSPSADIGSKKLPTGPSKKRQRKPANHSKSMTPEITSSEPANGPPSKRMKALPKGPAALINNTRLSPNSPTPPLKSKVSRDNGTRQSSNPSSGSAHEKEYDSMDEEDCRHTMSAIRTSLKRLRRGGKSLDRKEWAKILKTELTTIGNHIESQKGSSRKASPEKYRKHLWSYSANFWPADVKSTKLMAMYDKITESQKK

Protein translocase subunit SecA (Escherichia coli (strain K12)), sequence (P10408 whole entry): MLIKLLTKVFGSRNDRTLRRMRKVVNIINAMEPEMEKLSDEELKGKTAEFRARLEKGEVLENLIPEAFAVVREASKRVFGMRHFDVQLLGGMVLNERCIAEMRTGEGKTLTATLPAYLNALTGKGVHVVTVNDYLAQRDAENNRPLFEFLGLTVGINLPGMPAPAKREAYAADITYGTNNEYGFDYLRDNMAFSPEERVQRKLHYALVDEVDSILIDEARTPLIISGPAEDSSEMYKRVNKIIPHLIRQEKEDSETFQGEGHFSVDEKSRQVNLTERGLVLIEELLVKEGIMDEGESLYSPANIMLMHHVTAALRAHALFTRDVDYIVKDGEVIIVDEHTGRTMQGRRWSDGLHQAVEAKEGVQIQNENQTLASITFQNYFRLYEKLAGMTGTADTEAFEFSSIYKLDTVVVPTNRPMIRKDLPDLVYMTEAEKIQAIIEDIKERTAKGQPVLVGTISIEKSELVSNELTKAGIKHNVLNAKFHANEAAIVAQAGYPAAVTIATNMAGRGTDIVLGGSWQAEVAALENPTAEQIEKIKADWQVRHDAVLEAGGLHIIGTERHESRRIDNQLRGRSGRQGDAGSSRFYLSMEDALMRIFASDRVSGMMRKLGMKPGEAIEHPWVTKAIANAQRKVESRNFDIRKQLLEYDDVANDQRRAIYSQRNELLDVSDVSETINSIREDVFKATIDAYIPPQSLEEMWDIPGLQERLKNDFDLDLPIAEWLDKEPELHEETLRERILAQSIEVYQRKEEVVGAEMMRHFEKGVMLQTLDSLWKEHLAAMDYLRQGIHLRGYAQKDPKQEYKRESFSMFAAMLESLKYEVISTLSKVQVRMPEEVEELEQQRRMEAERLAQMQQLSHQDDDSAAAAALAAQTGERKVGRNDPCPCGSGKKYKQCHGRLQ
Sialic acid-binding Ig-like lectin 9 (Homo sapiens), sequence (Q9Y336 whole entry): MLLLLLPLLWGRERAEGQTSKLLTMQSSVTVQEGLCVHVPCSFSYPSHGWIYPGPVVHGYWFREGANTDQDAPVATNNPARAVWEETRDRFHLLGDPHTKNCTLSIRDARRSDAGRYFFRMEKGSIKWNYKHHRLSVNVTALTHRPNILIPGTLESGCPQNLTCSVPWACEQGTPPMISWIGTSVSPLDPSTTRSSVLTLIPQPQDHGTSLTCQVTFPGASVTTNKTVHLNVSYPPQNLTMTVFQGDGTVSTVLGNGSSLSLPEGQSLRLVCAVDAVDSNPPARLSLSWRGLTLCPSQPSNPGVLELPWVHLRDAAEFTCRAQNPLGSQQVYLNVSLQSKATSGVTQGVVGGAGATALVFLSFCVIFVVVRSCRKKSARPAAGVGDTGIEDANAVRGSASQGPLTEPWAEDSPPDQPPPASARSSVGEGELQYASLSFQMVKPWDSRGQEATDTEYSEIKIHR

On to `O=C(c1cccc(N2CCCC2=O)c1)N1CCCC(n2cncn2)C1` (stereo unspecified), for which the Percent Effect is -5.98% in [1]; 13.5% in assay [2]; -31.2% in [3]; 2.17% in assay [4]; -1.6% with Trypanosoma cruzi; -1.6% in assay [5]. For the same molecule, the Percent Effect in assay [6] is -0.18%; in the assay listed under Homo sapiens, 7.08%; in assay [7] it was 8.37%; in assay [8] it was 13.6%; in [9] it was -5.4%.
Regarding `CC(Cc1ccco1)NC(=O)Nc1ccc(S(C)(=O)=O)nc1` (stereo unspecified), the Percent Effect in [1] was -4.47%; in assay [2], 18.4%; in [3], -6.45%; in assay [4], -1.24%; in the assay on Trypanosoma cruzi, 4.13%; in assay [5] it was -0.383%. Further, the Percent Effect in assay [6] is 9.52%; in the assay filed under Homo sapiens, 21.8%; in assay [7], 9.31%; in assay [8], 19.5%; in assay [9], -12.4%.
With `CCc1cnc(N2CCC3(CC2)CN(c2cccnc2)C(=O)CO3)nc1`, the Percent Effect in assay [1] was -5.43%; in assay [2] it was 0%; in [3], 2.98%; in [4], -2.45%; in the assay on Trypanosoma cruzi it was -3.03%; in assay [5], -4.78%. Besides, the Percent Effect was 7.01% in assay [6]; 26.6% in the assay listed under Homo sapiens; -4.32% in assay [7]; -7.69% in [8]; 6.26% in assay [9].
As to `Cc1cc(C)c(CNC(=O)N(C)CC2CCCCO2)c(=O)[nH]1` (stereo unspecified), the Percent Effect in assay [1] was -3.05%; in [2], 7.89%; in [3] it was 2.98%; in assay [4], -2.11%; in the assay on Trypanosoma cruzi, -8.84%; in assay [5], 3.06%. Also, the Percent Effect was 14.2% in assay [6]; 30.1% in the assay filed under Homo sapiens; 4.41% in assay [7]; 9.76% in assay [8]; -2.04% in [9].
`CCOC(C)c1nc(CN2CCC(CNC(C)=O)CC2)cs1` (stereo unspecified): the Percent Effect is -1.27% in [1]; 0% in assay [2]; -5.03% in assay [3]; 0.273% in [4]; 1.93% with Trypanosoma cruzi; -2.86% in [5]. Besides, the Percent Effect in assay [6] was 8.97%; in the assay filed under Homo sapiens, -19.2%; in [7], -0.529%; in assay [8], -2.44%; in assay [9] it was -2.65%.
`CCOCC1CN(C(=O)N(C)C)Cc2nn(C)cc21` (stereo unspecified): the Percent Effect in assay [1] was -3.04%; in assay [2], 8%; in assay [3], -0.352%; in [4] it was 2.29%; in the assay on Trypanosoma cruzi, -0.579%; in assay [5] it was -40.3%. The Percent Effect in assay [6] was 8.03%; in the assay filed under Homo sapiens, -8.7%; in assay [7] it was 1.04%; in [8], 10%; in assay [9], -7.3%.
In the case of `Cc1cnc2n(c1=O)CC(C(=O)NC1CC1)CS2` (stereo unspecified), the Percent Effect was -4.55% in assay [1]; -21.9% in assay [2]; -9.15% in assay [3]; -1.37% in assay [4]; 0.979% in the assay on Trypanosoma cruzi; 4.54% in [5]. Besides, the Percent Effect was 6.21% in [6]; 1.36% in the assay listed under Homo sapiens; 2.15% in assay [7]; 0% in [8]; -5.19% in [9].
In the case of `CCn1nc(C)c2ccn(CC(=O)NC3CCCC3)c(=O)c21`, the Percent Effect in [1] was -4.42%; in assay [2], 7.79%; in assay [3] it was 58%; in assay [4], 0.145%; with Trypanosoma cruzi, -4.63%; in [5], 0.645%. Further, the Percent Effect is 5.57% in assay [6]; 20.1% in the assay listed under Homo sapiens; -1.06% in [7]; -6.41% in [8]; -2.48% in [9].
As to `Cc1ccc(-c2cccc(-c3ccn(CCN4CCCC4)n3)c2)nn1`, the Percent Effect in [1] was -0.771%; in assay [2], -8.11%; in assay [3], -1.02%; in assay [4], 3.72%; in the assay on Trypanosoma cruzi it was -3.09%; in [5], 0.952%. For the same molecule, the Percent Effect was 4.31% in [6]; 7.06% in the assay listed under Homo sapiens; 5.82% in assay [7]; 0% in [8]; 0.00646% in assay [9].
For the molecule `CC(C)c1noc(CN2CCC3(CCCO3)CCC2=O)n1` (stereo unspecified), the Percent Effect in assay [1] was -8.4%; in assay [2], 2.67%; in [3], 0.336%; in assay [4] it was -1.54%; in the assay on Trypanosoma cruzi it was -3.8%; in assay [5] it was -0.521%. The Percent Effect in assay [6] is 2.27%; in the assay filed under Homo sapiens, 25.6%; in [7], 1.64%; in [8], 6.17%; in [9] it was -6.74%.
As for `Cc1cnn(C2CCCN(C(=O)CCCOc3cccc(F)c3)C2)c1` (stereo unspecified), the Percent Effect in assay [1] was -4.89%; in assay [2] it was -1.27%; in [3], 42.4%; in [4], 2.93%; with Trypanosoma cruzi it was 0.513%; in assay [5], 4.52%. The Percent Effect in assay [6] was 0%; in the assay listed under Homo sapiens it was 3.38%; in assay [7], -3.12%; in assay [8], -5.06%; in [9], -28.9%.
